# Measurements as given in PubChem BioAssay.
# Calls of active or inactive are those of the source. Unless noted, the rule behind the calls is not given here.
# Key:
# [1] = HepG2 liver cancer cell viability effects, profiling panel, resazurin fluorescence, 24 h, PK04 Diversity Set (AID 1172); conditions: higher = more signal; note: test concentration not given here
# [2] = basal S. cerevisiae growth modulation, no modifier, primary screen, OD600, strain BY4716, 24 h, basal condition (AID 1173); conditions: OD600, 24 h, higher = more signal, called active from +8 up or from −8 down
# [3] = MM1S myeloma cell viability, profiling panel, resazurin fluorescence, basal, 24 h, PK04 Diversity Set (AID 1174); conditions: higher = more signal, called active from +8 up or from −8 down;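 note: MM1S multiple myeloma cell line; test concentration not given here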
# [4] = target: Dihydroorotate dehydrogenase (quinone), mitochondrial (Plasmodium falciparum (isolate 3D7)) (UniProt Q08210); assay: PfDHODH enzyme inhibitors, primary screen, biochemical, C-terminal His tag, absorbance 600 nm (AID 1175); conditions: DCIP absorbance 600 nm, higher = more signal, called active from +8 up or from −8 down;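 note: recombinant parasite enzyme with a five histidine tag at its C terminus; test concentration not given here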
# Sequence of Dihydroorotate dehydrogenase (quinone), mitochondrial (Plasmodium falciparum (isolate 3D7)) (Q08210 whole entry, looked up): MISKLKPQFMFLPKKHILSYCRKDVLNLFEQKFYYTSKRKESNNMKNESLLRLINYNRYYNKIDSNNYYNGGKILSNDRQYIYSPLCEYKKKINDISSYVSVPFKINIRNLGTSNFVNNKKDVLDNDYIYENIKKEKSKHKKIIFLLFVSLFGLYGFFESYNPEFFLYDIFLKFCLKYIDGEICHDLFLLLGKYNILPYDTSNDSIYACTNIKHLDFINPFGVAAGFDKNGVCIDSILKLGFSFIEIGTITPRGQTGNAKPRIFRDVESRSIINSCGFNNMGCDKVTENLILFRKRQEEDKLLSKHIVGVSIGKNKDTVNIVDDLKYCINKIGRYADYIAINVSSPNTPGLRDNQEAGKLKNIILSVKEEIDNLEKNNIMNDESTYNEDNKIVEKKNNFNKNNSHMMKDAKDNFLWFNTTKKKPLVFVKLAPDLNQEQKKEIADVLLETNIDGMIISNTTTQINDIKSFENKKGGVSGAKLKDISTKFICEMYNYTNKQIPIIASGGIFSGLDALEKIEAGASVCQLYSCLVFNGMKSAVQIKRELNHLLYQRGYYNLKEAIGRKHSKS
# [5] = P. aeruginosa biofilm formation inhibitors, primary screen, strain PAO1, LB-PBS medium, absorbance 600 nm (AID 1176); note: test concentration not given here; conditions: P. aeruginosa PAO1 growth/biofilm, A600, 12 h; higher = more signal
# [6] = S. cerevisiae RM11-1a growth modifiers, primary screen, strain RM11-1a, OD600, basal, 24 h (AID 1177); conditions: OD600, 24 h, higher = more signal, called active from +8 up or from −8 down;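 note: cultures grown under basal conditions with no added stressor; test concentration not given here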
# [7] = E. coli acrAB mutant growth effects, primary screen, E. coli filamentation inducers, strain DRC39, OD650, 24 h (AID 1178); conditions: higher = more signal, called active from +8 up or from −8 down;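 note: growth measured as culture turbidity by optical density at 650 nm; test concentration not given here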
# [8] = E. coli acrAB mutant growth effects, primary screen, E. coli filamentation inducers, strain DRC39, OD650, 48 h (AID 1179);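 note: screen aims at cell division blockers that make cells filament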; conditions: E. coli DRC39 delta-acrAB growth, higher = more signal, called active from +8 up or from −8 down
# [9] = RPMI8226 myeloma cell viability, profiling panel, resazurin fluorescence, basal, 24 h, PK04 Diversity Set (AID 1180); conditions: higher = more signal;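 note: RPMI8826 multiple myeloma cell line at 5000 cells per well; test concentration not given here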
# [10] = target: E3 ubiquitin-protein ligase XIAP (Homo sapiens) (UniProt P98170); assay: XIAP binders, primary screen, biophysical, small-molecule microarray, fluorescence 635 nm (AID 1181); conditions: small-molecule microarray binding, higher = more signal;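 note: score merges 667 nm emission and signal to noise over triplicate slides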
# Sequence of E3 ubiquitin-protein ligase XIAP (Homo sapiens) (P98170 whole entry, looked up): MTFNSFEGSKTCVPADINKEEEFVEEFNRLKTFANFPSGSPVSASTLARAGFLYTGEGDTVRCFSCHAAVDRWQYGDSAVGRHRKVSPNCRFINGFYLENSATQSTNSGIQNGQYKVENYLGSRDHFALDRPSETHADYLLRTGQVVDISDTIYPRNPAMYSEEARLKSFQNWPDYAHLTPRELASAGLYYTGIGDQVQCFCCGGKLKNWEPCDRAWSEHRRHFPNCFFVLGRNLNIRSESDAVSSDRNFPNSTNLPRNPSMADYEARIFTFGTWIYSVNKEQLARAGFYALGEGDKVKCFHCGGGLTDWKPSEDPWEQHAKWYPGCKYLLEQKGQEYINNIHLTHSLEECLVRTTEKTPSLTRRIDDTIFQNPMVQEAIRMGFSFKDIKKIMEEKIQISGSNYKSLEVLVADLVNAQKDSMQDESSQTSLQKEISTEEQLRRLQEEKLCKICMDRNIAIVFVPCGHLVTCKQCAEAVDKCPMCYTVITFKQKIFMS
Compound,z-score [1],z-score [2],z-score [3],composite z-score [4],z-score [5],z-score [6],z-score [7],z-score [8],z-score [9],composite z-score [10]
CO[C@H]1COC(=O)[C@H](C)COC(=O)[C@@H](OCc2ccccc2)C=C[C@@H]1C,0.176,-2.14 (inactive),-0.114 (inactive),0.175 (inactive),-0.355 (inactive),-0.077 (inactive),1.02 (inactive),0.636 (inactive),-0.476,-0.138
CC(=O)OC[C@H]1O[C@H](CC=NO[C@@H](C)c2cn([C@H](CO)Cc3ccccc3)nn2)C=C[C@@H]1OC(C)=O,-0.462,-0.305 (inactive),0.0157 (inactive),-2.87 (inactive),-0.88 (inactive),-0.793 (inactive),-0.645 (inactive),-1.36 (inactive),0.205,-0.434
CC(C)CON=C1C[C@@H](O)[C@@H](O)[C@@H]2[C@@H]3C(=O)N(Cc4ccc5c(c4)OCO5)C(=O)[C@@H]3CC[C@@H]12,0.344,0.793 (inactive),0.61 (inactive),0.0312 (inactive),-0.249 (inactive),0.64 (inactive),0.146 (inactive),-0.563 (inactive),-0.0253,-0.102
O=C1[C@H]2[C@H]3[C@H](O)[C@H](O)CC(=NO[C@@H]4O[C@H](CO)[C@@H](O)[C@H](O)[C@H]4O)[C@@H]3CC[C@H]2C(=O)N1C1CCCCC1,-0.841,0.431 (inactive),-2.35 (inactive),-0.201 (inactive),0.553 (inactive),0.237 (inactive),-0.0163 (inactive),0.27 (inactive),-0.917,-0.132
COC(=O)[C@@H]1CC[C@H](C)[C@@H](c2ccc(Br)cc2)N1C[C@@H](O)CN=[N+]=[N-],-0.36,-11.9 (active),0.506 (inactive),-3.04 (inactive),0.733 (inactive),-0.492 (inactive),-1.47 (inactive),-2.14 (inactive),-0.0718,-0.0118
O=C1[C@H]2CCn3c(=O)n(-c4ccccc4)c(=O)n3[C@H]2[C@H](O)[C@@H]2O[C@H]12,-0.507,-0.251 (inactive),-0.468 (inactive),-0.106 (inactive),-0.212 (inactive),-0.303 (inactive),-0.447 (inactive),-0.489 (inactive),-0.579,-0.287
CCN1C(=O)[C@H]2[C@H]3[C@H](O)[C@H](O)CC(=NO[C@H](C)c4cn([C@H](CO)Cc5ccccc5)nn4)[C@@H]3CC[C@H]2C1=O,-0.948,0.0722 (inactive),-1.37 (inactive),-0.613 (inactive),0.359 (inactive),-0.141 (inactive),1.44 (inactive),0.829 (inactive),-1.46,0.0178
C#CCCCON=C1C[C@@H](O)[C@@H](O)[C@@H]2[C@@H]3C(=O)N(C[C@@H]4CCCO4)C(=O)[C@@H]3CC[C@@H]12,0.475,0.43 (inactive),0.0893 (inactive),-0.85 (inactive),0.14 (inactive),-0.399 (inactive),0.534 (inactive),0.802 (inactive),0.199,-0.0303
CC(C)=NO[C@@H](C)c1cn([C@H](CO)Cc2ccccc2)nn1,-1.27,-1.16 (inactive),-0.597 (inactive),-1.44 (inactive),0.0889 (inactive),-2.2 (inactive),0.0116 (inactive),-1.77 (inactive),-1.18,0.314
C[C@H]1CC[C@@H](C(=O)O)N[C@@H]1c1cccc(N2CCCC2=O)c1,0.672,-0.281 (inactive),-0.0691 (inactive),0.552 (inactive),-0.163 (inactive),0.765 (inactive),0.968 (inactive),0.215 (inactive),-0.652,0.0909
CCN1C(=O)[C@H]2[C@H]3[C@H](O)[C@H](O)CC(=NOC(C)CN4CCCc5nc(C)c(C)cc54)[C@@H]3CC[C@H]2C1=O (stereo not given in full),-1.01,-0.0189 (inactive),-2 (inactive),0.988 (inactive),-0.112 (inactive),0.49 (inactive),0.836 (inactive),0.583 (inactive),-2.01,0.109
CC(CCC(=O)OC[C@H]1O[C@H](C#Cc2ccccc2)C=C[C@@H]1Oc1ccc(C)cc1)=NO[C@@H](C)c1cc(-c2c(C)cc(C)cc2C)no1,-0.53,0.0942 (inactive),0.281 (inactive),1.04 (inactive),-0.798 (inactive),0.333 (inactive),-0.135 (inactive),0.213 (inactive),0.838,-0.102
C[C@H]1CC[C@H]2C(=O)O[C@H](CO)CN2[C@@H]1c1ccc(Br)cc1,0.72,-8.2 (active),0.678 (inactive),0.586 (inactive),0.441 (inactive),-0.356 (inactive),0.342 (inactive),-0.016 (inactive),-0.817,0.0733
COCOc1ccc(Br)cc1C(=O)C=Cc1ccc2c(c1)OCO2,-2.37,-3.33 (inactive),-3.86 (inactive),-1.1 (inactive),1.01 (inactive),0.616 (inactive),0.725 (inactive),0.253 (inactive),-3.36,-0.0076
C[C@@H](c1ccccc1)N1C(=O)[C@H]2[C@H]3[C@H](O)[C@H](O)CC(=NOCc4ccccc4)[C@@H]3CC[C@H]2C1=O,-0.511,-0.123 (inactive),-0.457 (inactive),0.805 (inactive),-0.0819 (inactive),-0.183 (inactive),-0.241 (inactive),-0.0934 (inactive),-0.181,-0.185
COC(=O)[C@H](C)NC(=O)CCC1CC(OC(=O)NCCc2ccc(F)cc2)CC2(CCCC(COC(=O)NCC3CCCCC3)O2)O1 (stereo not given in full),0.427,-0.491 (inactive),1.05 (inactive),-2.53 (inactive),-0.919 (inactive),0.363 (inactive),-0.603 (inactive),-0.741 (inactive),0.13,0.514
O=C1C[C@H](c2ccccc2)[C@H](c2ccc(Br)cc2)O1,-0.598,-8.77 (active),-0.118 (inactive),-1.24 (inactive),0.605 (inactive),-2.74 (inactive),0.358 (inactive),-1.67 (inactive),0.0497,-0.0438
CON(C)C(=O)c1nnc2c(n1)[nH]c1ccccc12,-0.244,0.304 (inactive),0.322 (inactive),-0.306 (inactive),0.131 (inactive),-0.915 (inactive),0.593 (inactive),0.572 (inactive),0.492,0.273
CCOC(=O)[C@H](CC(C)C)NC(=O)CCC1CC(OC(=O)NCc2ccc3c(c2)OCO3)CC2(CCCC(COC(=O)NCCOc3ccccc3)O2)O1 (stereo not given in full),-0.167,0.592 (inactive),0.691 (inactive),0.0657 (inactive),-0.564 (inactive),1.21 (inactive),-0.0466 (inactive),-0.875 (inactive),0.632,0.154
O=C1[C@H]2[C@H]3[C@H](O)[C@H](O)CC(=NO[C@@H]4O[C@H](CO)[C@@H](O)[C@H](O)[C@H]4O)[C@H]3CC[C@H]2C(=O)N1C[C@@H]1CCCO1,0.724,0.628 (inactive),-1.45 (inactive),-0.595 (inactive),-0.355 (inactive),0.855 (inactive),0.42 (inactive),0.595 (inactive),-0.39,0.127
CC(CCN1CCCc2nc(C)c(C)cc21)=NOC[C@@H](C)[C@H](OCc1ccccc1)C(C)C,-0.135,-3.26 (inactive),0.0518 (inactive),-2.07 (inactive),-0.0417 (inactive),-1.86 (inactive),-0.787 (inactive),0.262 (inactive),-0.0093,0.0153
